# Results filed as inconclusive are left out. Where a call stands in place of a potency, no number is given. Active and inactive are the calls of the source. Unless noted, calls follow the shape of the dose curve; as a rule, active = well fitted curve in the direction sought with a large enough effect; inconclusive = small, poorly fitted or top-dose-only effect, or another doubt; inactive = no such curve, though single readings can be large; an effect the other way counts as inactive or inconclusive.
# Tests used:
# [1] = Natriuretic polypeptide receptor (hNpr1) antagonism - Pilot counterscreen GloSensor control cell line (AID 1347045; calls by dose curve; also: potency is read from the fitted curve at half-maximal effect)
# Procedure, shortened: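 Cells were first seeded and incubated overnight at 37C, then loaded with 2% GloSensor substrate for 2 h. Compounds were added for 30 min at room temperature, followed by a baseline read, 50 uM SNP and a final read after 20 min.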
# [2] = biological target: Atrial natriuretic peptide receptor 1 (Homo sapiens) (UniProt P16066); assay: Natriuretic polypeptide receptor (hNpr1) antagonism - Pilot screen (AID 1347049; calls by dose curve;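 also: agonist-evoked cGMP luminescence read 20 min after hNppA addition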; also: potency is read from the fitted curve at half-maximal effect)
# Procedure, shortened: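 cGMP-sensor HEK293/hNpr1 cells, 1500/well, plated overnight at 37C. 2% GloSensor reagent, 2 h RT. Compound (23 nL pin transfer) 30 min RT, baseline luminescence pre-read. 0.1 nM hNppA, 20 min RT, post-read.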
# [3] = biological target: Atrial natriuretic peptide receptor 2 (Homo sapiens) (UniProt P20594); assay: Natriuretic polypeptide receptor (hNpr2) antagonism - Pilot subtype selectivity assay (AID 1347050; calls by dose curve)
# Procedure, shortened: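 Luminescence from a genetically encoded cGMP luciferase biosensor in hNpr2-expressing HEK293 cells is read before and 20 min after adding 1 nM hNppC. Test compounds, in interplate 1:5 titrations, are added 30-50 min ahead of the agonist.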
# [4] = biological target: Parathyroid hormone/parathyroid hormone-related peptide receptor (Homo sapiens) (UniProt Q03431); assay: qHTS for PTHR1 Agonists: Optimization Screen against the NCGC LOPAC library (AID 1347079);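 also: GloSensor cAMP luminescence in HEK-293 GP2 cells expressing human PTHR1 with IBMX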
# Procedure, shortened: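 HEK-293 GP2 cells, PTHR1 + GloSensor cAMP; 3000 cells/well, o/n. Luciferin + IBMX 0.5mM each (stock), 1 hr 37C. Cpd titration, 1 hr 37C. Lum after 15 min RT. Ctrl M-PTH(1-15) top 10uM.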
# [5] = NS1 protein of Zika virus - qHTS assay to identify small molecule inhibitors in human HEK 293 cells (AID 1347053); also: nearly all actives have a fitted effect of over 55% in size; also: potency is read from the fitted curve at half-maximal effect
# Procedure, shortened: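 In this cell-based screen, HEK 293 cultures received compound for one hour before Zika MR766 at MOI = 0.5. NS1 was quantified 24 hours later by TR-FRET, normalized to virus-free wells and infected wells.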
# [6] = biological target: T1, Tyrosine-protein phosphatase non-receptor type substrate 1 (Homo sapiens) + Leukocyte surface antigen CD47 (Homo sapiens) (UniProt P78324+Q08722); assay: CD47-SIRPalpha protein protein interaction - LANCE assay qHTS validation (AID 1347057; active = well fitted curve in the direction sought with a large enough effect in the signal ratio, with a control signal flat, not every such curve was filed as active; the % refers to the signal ratio; also: series mostly up to about 38 µM)
# Procedure, shortened: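 Inhibition of soluble CD47/SIRPalpha ectodomain association by titrated compounds, measured as 665/615 nm time-resolved FRET ratio after sequential 30 min room-temperature incubations.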
# [7] = biological target: T1, Tyrosine-protein phosphatase non-receptor type substrate 1 (Homo sapiens) + Leukocyte surface antigen CD47 (Homo sapiens); assay: CD47-SIRPalpha protein protein interaction - HTRF assay qHTS validation (AID 1347058; active = well fitted curve in the direction sought with a large enough effect in the signal ratio, not every such curve was filed as active; the % refers to the signal ratio; also: series mostly up to about 38 µM)
# Procedure, shortened: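 Soluble extracellular domains (6His-CD47, Avi-tag-biotinylated SIRPalpha) in PBS pH 7.4 with 0.05% IGEPAL CA-630. Compounds were preincubated 30 min at RT with CD47 and anti-His-Eu, then SIRPalpha and SAV-XL665 were added. TR-FRET 665/615 ratio.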
# [8] = biological target: T1, Tyrosine-protein phosphatase non-receptor type substrate 1 (Homo sapiens) + Leukocyte surface antigen CD47 (Homo sapiens); assay: CD47-SIRPalpha protein protein interaction - Alpha assay qHTS validation (AID 1347059);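 also: bead proximity luminescence from CD47 binding SIRPalpha after compound preincubation with SIRPalpha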; also: potency is read from the fitted curve at half-maximal effect
# Procedure, shortened: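 SIRPalpha-biotin 25 nM + cpd, 30 min RT, dark; add CD47-His 12.5 nM, 30 min; add Ni-NTA/SAV beads 10 ug/mL, 30 min; AlphaScreen. Buffer PBS pH 7.4 + 0.05% IGEPAL CA-630. Non-biotinylated SIRPalpha as control inhibitor.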
# Chain of Atrial natriuretic peptide receptor 1 (Homo sapiens) (P16066 whole entry, looked up): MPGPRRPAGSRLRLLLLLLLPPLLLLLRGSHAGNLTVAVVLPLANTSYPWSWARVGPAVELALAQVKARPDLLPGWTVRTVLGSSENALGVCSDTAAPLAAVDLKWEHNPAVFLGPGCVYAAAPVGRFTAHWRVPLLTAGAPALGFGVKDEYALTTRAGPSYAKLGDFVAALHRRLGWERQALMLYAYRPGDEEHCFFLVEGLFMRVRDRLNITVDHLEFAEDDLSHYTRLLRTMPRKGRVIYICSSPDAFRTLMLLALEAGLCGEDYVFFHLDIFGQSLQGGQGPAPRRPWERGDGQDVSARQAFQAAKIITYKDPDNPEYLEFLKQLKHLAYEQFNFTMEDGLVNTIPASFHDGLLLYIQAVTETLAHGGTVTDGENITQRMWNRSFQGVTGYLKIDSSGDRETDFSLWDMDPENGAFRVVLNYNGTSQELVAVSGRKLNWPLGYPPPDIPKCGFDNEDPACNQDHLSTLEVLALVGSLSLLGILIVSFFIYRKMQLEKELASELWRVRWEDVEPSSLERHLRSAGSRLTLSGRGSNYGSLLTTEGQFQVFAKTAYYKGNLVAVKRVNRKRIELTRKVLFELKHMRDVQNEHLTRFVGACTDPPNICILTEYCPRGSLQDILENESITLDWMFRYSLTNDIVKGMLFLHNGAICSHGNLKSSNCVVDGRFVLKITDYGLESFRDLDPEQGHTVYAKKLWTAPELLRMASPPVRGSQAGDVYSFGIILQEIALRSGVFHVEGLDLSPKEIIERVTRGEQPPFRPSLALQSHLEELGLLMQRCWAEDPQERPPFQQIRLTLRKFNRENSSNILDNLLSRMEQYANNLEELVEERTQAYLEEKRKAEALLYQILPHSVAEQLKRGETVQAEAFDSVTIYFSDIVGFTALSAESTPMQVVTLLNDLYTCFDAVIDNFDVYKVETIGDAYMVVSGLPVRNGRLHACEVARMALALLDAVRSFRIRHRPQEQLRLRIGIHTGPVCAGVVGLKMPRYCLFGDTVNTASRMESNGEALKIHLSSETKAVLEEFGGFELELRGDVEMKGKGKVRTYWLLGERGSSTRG
# T1 sequence (P78324 whole entry, looked up, the tested form may be a part): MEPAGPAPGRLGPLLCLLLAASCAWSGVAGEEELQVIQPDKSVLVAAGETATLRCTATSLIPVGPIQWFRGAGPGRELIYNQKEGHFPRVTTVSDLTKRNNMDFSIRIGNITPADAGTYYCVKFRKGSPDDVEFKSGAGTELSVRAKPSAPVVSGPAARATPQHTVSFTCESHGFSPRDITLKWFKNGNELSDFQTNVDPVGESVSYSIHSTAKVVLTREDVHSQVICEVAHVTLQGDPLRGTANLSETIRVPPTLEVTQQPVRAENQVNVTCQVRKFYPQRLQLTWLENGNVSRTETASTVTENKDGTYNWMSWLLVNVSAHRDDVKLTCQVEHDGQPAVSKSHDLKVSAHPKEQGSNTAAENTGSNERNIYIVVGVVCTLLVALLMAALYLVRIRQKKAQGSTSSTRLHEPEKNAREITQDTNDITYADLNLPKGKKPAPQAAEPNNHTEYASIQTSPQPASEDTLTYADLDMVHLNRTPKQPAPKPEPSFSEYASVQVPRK
# T1 sequence (Q08722 whole entry, looked up, the tested form may be a part): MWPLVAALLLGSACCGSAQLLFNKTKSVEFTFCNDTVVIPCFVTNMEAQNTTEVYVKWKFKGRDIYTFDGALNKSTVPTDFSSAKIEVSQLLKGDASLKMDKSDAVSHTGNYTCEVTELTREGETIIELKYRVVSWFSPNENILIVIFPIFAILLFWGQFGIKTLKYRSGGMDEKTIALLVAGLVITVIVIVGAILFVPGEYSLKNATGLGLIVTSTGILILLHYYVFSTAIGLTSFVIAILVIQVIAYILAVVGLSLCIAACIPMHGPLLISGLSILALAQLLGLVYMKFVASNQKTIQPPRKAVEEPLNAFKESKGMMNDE
# Chain of Parathyroid hormone/parathyroid hormone-related peptide receptor (Homo sapiens) (Q03431 whole entry, looked up): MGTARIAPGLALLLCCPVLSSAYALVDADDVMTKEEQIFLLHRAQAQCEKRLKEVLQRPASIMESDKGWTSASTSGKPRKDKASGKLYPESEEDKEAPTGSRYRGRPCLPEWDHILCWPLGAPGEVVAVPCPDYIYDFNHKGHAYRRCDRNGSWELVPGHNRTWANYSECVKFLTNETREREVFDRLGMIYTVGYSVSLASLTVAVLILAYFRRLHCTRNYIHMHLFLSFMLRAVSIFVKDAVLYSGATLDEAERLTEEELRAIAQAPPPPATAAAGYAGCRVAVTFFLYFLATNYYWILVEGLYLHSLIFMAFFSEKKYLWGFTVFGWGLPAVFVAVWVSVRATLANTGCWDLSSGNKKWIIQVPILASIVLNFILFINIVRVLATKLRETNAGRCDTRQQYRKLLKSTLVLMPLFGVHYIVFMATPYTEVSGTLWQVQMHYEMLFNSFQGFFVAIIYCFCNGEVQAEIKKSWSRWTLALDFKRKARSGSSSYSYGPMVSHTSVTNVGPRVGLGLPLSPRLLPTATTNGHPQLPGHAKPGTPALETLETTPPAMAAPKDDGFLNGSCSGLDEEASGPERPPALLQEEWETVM
# Chain of Atrial natriuretic peptide receptor 2 (Homo sapiens) (P20594 whole entry, looked up): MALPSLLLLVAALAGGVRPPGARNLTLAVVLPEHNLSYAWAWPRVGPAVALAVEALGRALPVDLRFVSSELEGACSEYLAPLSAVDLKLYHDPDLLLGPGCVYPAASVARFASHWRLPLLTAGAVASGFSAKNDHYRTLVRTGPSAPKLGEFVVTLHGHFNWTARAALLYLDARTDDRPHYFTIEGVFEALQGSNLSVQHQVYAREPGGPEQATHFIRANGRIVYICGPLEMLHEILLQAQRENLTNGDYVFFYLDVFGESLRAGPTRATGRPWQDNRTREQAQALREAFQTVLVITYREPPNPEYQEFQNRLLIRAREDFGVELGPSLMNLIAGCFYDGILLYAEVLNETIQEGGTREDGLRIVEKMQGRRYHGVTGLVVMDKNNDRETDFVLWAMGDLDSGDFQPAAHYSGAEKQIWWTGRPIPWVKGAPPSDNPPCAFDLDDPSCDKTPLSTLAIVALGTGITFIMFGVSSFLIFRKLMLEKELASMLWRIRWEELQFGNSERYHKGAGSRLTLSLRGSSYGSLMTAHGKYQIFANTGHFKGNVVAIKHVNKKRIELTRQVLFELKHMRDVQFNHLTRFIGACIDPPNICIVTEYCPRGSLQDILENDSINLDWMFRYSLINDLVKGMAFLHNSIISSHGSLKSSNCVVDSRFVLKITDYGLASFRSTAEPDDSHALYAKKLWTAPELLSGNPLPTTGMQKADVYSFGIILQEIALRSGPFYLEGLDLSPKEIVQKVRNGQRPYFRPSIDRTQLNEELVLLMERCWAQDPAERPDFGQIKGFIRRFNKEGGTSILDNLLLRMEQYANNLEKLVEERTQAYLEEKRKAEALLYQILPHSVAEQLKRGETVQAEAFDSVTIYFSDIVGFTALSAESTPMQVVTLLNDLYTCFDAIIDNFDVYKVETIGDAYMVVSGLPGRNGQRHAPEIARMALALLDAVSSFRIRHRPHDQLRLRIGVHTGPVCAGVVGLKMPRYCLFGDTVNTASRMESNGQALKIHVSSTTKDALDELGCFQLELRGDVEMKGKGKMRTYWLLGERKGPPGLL
Compound,Potency [1],Potency [2],Potency [3],Potency [4],Potency [5],Potency [6],outcome [7],Potency [8]
N.N.O=C(O)C1(C(=O)O)CCC1.[Pt],inactive,inactive,inactive,inactive,,,,
CC(=O)N[C@H](C(=O)O)C(C)(C)SN=O,,inactive,inactive,inactive,inactive,inactive,inactive,inactive
CN1CCc2cc(NC(=O)Nc3cccnc3)ccc21,,inactive,inactive,inactive,inactive,inactive,inactive,inactive
OC[C@H]1O[C@@H](n2cnc3c(NC4CCCCC4)ncnc32)[C@H](O)[C@@H]1O,,inactive,inactive,inactive,inactive,inactive,inactive,inactive
O=C1/C(=C/c2ccsc2)CC/C1=C\c1cccs1,1.47 µM (active),6.01 µM (active),,inactive,inactive,inactive,,
O=C1NC(=O)/C(=C/c2ccc(-c3ccc(F)cc3O)o2)S1,,inactive,inactive,inactive,inactive,inactive,inactive,inactive
Brc1c(Br)c(Br)c2n[nH]nc2c1Br,,inactive,inactive,inactive,inactive,inactive,inactive,inactive
NC(=O)C(=O)O,,inactive,inactive,inactive,inactive,inactive,inactive,inactive
Clc1ccc(N2CCN(Cc3c[nH]c4ncccc34)CC2)cc1,,inactive,inactive,inactive,inactive,inactive,inactive,inactive
c1cnc2c(c1)ccc1cccnc12,,inactive,inactive,inactive,7.08 µM (active),inactive,inactive,0.185 µM (active)
N=C(N)SCCc1ccc(CCSC(=N)N)cc1,inactive,inactive,inactive,inactive,,,,
Cc1ccccc1CNc1ncnc2c1ncn2C1OC(CO)C(O)C1O (centres undefined),inactive,inactive,inactive,inactive,,,,
CC(C)NC[C@H](O)COc1cccc2[nH]ccc12,,inactive,inactive,inactive,inactive,inactive,inactive,inactive
O=C(c1ccc(OCCCc2cnc[nH]2)cc1)C1CC1,,inactive,inactive,inactive,inactive,inactive,inactive,inactive
O=C(O)CC1CCCc2ccccc2C1O (centres undefined),,inactive,inactive,inactive,inactive,inactive,inactive,inactive
CC(C)NCC(O)COc1cccc2ccccc12 (centres undefined),,inactive,inactive,inactive,inactive,inactive,inactive,inactive

Compound,Potency [1],Potency [2],Potency [3],Potency [4],Potency [5],Potency [6],outcome [7],Potency [8]
CCCN(CC1CC1)c1nc(C)nc(Nc2c(Cl)cc(Cl)cc2Cl)c1Cl,,inactive,inactive,inactive,inactive,inactive,inactive,inactive
C[C@@H](CN1CCC(Cc2ccccc2)CC1)[C@@H](O)c1ccc(O)cc1,,inactive,inactive,inactive,inactive,inactive,inactive,inactive
NCCNC(=O)c1ncsc1-c1cccc(F)c1,inactive,inactive,inactive,inactive,,,,
CCCCCCCCCCCCCCCC(=O)OC(CC(=O)O)C[N+](C)(C)C (centres undefined),,inactive,inactive,inactive,inactive,inactive,inactive,
O=C(O)CNC(=O)C(CS)Cc1ccccc1 (centres undefined),,inactive,inactive,inactive,inactive,inactive,inactive,
NCCCCC(=O)O,,inactive,inactive,inactive,inactive,,,
O=C(CCCCCN1CCN(c2ccccc2-c2ccccc2)CC1)NC1CCCc2ccccc21 (centres undefined),,inactive,inactive,inactive,inactive,inactive,inactive,inactive
COc1ccc2c(c1)CCC1C2CC[C@@]2(C)C1CC[C@@H]2NCCCCCCN1C(=O)CCC1=O (some centres undefined),,inactive,inactive,inactive,inactive,inactive,inactive,inactive
COC(=O)c1c(C)[nH]c(C)c1C(=O)c1ccccc1Cc1ccccc1,,inactive,inactive,inactive,inactive,inactive,inactive,
CN1C2CC(OC(=O)[C@H](CO)c3ccccc3)CC1C1OC12 (some centres undefined),,inactive,inactive,inactive,inactive,,,
OCC1O[C@H](O)C(Cl)C(O)C1O (some centres undefined),,inactive,inactive,inactive,inactive,inactive,,inactive
COc1cccc(OC)c1OCCNCC1COc2ccccc2O1 (centres undefined),,inactive,inactive,inactive,inactive,inactive,,inactive
O=P(O)(O)C(Cl)(Cl)P(=O)(O)O,,inactive,inactive,inactive,inactive,inactive,inactive,
CN1CCc2ccccc2Cc2[nH]c3ccccc3c2CC1,,inactive,inactive,inactive,inactive,inactive,,inactive
NO,,inactive,inactive,inactive,inactive,,,
Cc1cc(NC2CCCCC2)nc(-n2nc(C)cc2C)n1,,inactive,inactive,inactive,inactive,inactive,inactive,inactive
